For 95 compounds, activity, negative = inhibition and AC50 results are on record in PubChem BioAssay AID1851 (National Center for Advancing Translational Sciences (NCATS), 2009).

Usually AC50 stands for the concentration giving half of the maximal activity seen.

In all, about 16,000 compounds went through this assay and about 5,100 (32%) were called active. About 25% were inconclusive and are not listed. Some of the results follow. Unmarked numbers belong to inactive results. Calls come from the whole dose curve; as a rule, active = well fitted curve in the direction sought with a large enough effect; inconclusive = small, poorly fitted or top-dose-only effect, or effect the other way; inactive = no such curve, though single readings can be large or run the other way.
% is set by controls: 0 for no effect and ±100 for the full control effect.

The target in the assay is Cytochrome P450 3A4 (Homo sapiens) (UniProt P08684). The experiment in a line: Cytochrome panel assay with activity outcomes. The note with it: recombinant CYP, pro-luciferin dealkylation, luminescence, p450-cyp3a4; series mostly up to 57.1 µM.
Cytochrome P450 3A4 (Homo sapiens), sequence (P08684 whole entry, looked up): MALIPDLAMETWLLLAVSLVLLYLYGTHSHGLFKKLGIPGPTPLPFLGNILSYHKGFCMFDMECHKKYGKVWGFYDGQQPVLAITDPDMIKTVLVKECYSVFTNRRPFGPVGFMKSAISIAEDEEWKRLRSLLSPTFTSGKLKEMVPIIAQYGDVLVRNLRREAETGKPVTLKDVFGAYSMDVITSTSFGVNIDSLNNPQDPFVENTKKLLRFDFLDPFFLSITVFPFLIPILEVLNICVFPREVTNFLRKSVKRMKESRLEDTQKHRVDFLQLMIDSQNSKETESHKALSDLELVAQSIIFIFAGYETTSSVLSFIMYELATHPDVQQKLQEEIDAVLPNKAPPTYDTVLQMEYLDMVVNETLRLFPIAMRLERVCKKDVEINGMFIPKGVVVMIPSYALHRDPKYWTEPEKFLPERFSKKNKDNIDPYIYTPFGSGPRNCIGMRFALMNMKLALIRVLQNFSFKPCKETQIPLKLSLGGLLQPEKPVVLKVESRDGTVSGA
For `c1ccc2c(c1)nnn2CN1CCOCC1`, the activity, negative = inhibition is -7.23% [at 11.4 µM]. On the same count and under the same terms, the figure for `CC[C@H]1CN(C)[C@H]2Cc3c([nH]c4ccccc34)C(=O)C[C@H]1[C@H]2C(=O)OC` is -21.4% [at 11.4 µM]. Take `COCCn1c(=O)c(-c2cn(C)c3ccccc23)nc2cncnc21`: the AC50 was 3.16 µM (active). Same read-out and setting: to `CCOC(=O)Nc1ccc(C(=O)Oc2ccccc2)c(O)c1` belongs “inactive”; to `COc1ccc(-c2nc3cnc(Nc4ccccc4)nc3n(Cc3cccs3)c2=O)cc1`, “inactive”; to `COC(=O)c1cc(NC(=O)/C=C/c2ccc3c(c2)OCO3)cc(C(=O)OC)c1`, 0.794 µM (active). Take `CC(CP(=O)(O)O)NC(=O)Cc1ccccc1` (stereo not given): the AC50 entry is “inactive”. The same measure, in the same setting: the entry for `CCOC(=O)COc1c(OC)cc(Cl)cc1C1Nc2ccccc2C(=O)N1c1ccc(F)cc1` (stereo not given) is “inactive”.

For the compound `N[C@@H](C(=O)O)c1ccc(P(=O)(O)O)cc1`, the AC50 entry is “inactive”.

On to `O=C(c1cc(Br)ccc1O)c1cc(Br)ccc1O`, for which the activity, negative = inhibition was -18.8% [at 11.4 µM].

`N[C@H](CCC(=O)NCC(=O)O)C(=O)O`: the AC50 entry was “inactive”. `Cc1cc(N=Cc2c(CO)cnc(C)c2O)c(N=Cc2c(CO)cnc(C)c2O)cc1C.[Zn]`: the activity, negative = inhibition was -6.9% [at 11.4 µM]. On to `O=c1cnc2cnc(Nc3ccccc3)nc2n1Cc1cccs1`, for which the half-maximal activity concentration (AC50) is 15.8 µM (active). In the case of `Cn1cccc1C(=O)N1CCC2(CCN(Cc3ccccc3)CC2)CC1`, the AC50 entry was “inactive”. Still for that read-out and setting: to `Cc1ccccc1-c1nc(N2CCNCC2)c2ccccc2n1` belongs 25.1 µM (active). Same read-out and setting: the entry for `CS(=O)(=O)N1CCC[C@@]2(CCN(c3ncccn3)C2)C1` is “inactive”; for `O=C(O)c1cc([N+](=O)[O-])ccc1NCCCc1ccccc1` it is “inactive”.

As for `CCC(C)[C@H](NC(=O)NC1CCN(Cc2ccccc2)CC1)C(=O)OC` (stereo not given in full), the AC50 result is “inactive”. As for `Cc1ccc(SCCNC(=S)Nc2ccc(C)c(C)c2)cc1`, the half-maximal activity concentration (AC50) was 6.31 µM (active). On to `FC(F)(F)c1ccccc1-c1nc(NCc2cccs2)c2ccccc2n1`, for which the AC50 was 3.98 µM (active). On the same count and under the same terms, to `CNC(=O)COC(=O)c1cc2c(C)nn(-c3ccc(F)cc3)c2s1` belongs “inactive”. On to `Cc1cc2c(nc1C)CCCCN2C[C@H](O)CN1CCCc2nc(-c3ccc(Br)cc3)ccc21`, for which the activity, negative = inhibition is -29.7% [at 11.4 µM]. With `c1cncc(-c2ccc3ncnc(N4CCNCC4)c3c2)c1`, the AC50 was 12.6 µM (active). Same read-out and setting: the entry for `CCCc1c(OCCCOc2ccc(OCC(=O)O)cc2)ccc(CC=O)c1O` is “inactive”.

In the case of `CCC(Sc1nc(=O)cc(N)n1CCc1ccccc1)C(=O)Nc1ccccc1C#N` (stereo not given), the AC50 was 0.1 µM (active). For the compound `c1cncc(-c2cc(-n3ccnc3)ncn2)c1`, the AC50 is 1.58 µM (active). On to `COc1ccc(C(=O)N2CCC3(CCCN(Cc4cc(C(F)(F)F)cc(C(F)(F)F)c4)C3)CC2)cc1`, for which the AC50 was 10 µM (active). In the case of `Cc1cc2nc(C3CCCN(C(=O)NCc4ccccc4)C3)[nH]c2cc1C` (stereo not given), the AC50 is 10 µM (active). Take `Cc1cn([C@H]2C[C@H](O)[C@@H](COC(N)=O)O2)c(=O)[nH]c1=O`: the activity, negative = inhibition was -22.2% [at 11.4 µM].

In the case of `Cc1cccc(NC(=S)N/N=C/c2ccc([N+](=O)[O-])s2)c1`, the half-maximal activity concentration (AC50) is 22.4 µM (active). Regarding `Cc1cc(Cc2cc(Cc3cc(C)cc(C(C)(C)C)c3O)c(C)cc2C)c(O)c(C(C)(C)C)c1`, the activity, negative = inhibition is -23.1% [at 11.4 µM].

In the case of `CCOC(=O)c1ccccc1OCc1cc(/C=N/n2cnnc2)ccc1OC`, the AC50 result was “inactive”. Turning to `CCCCN1C(=O)CCC(C(=O)O)C1c1ccccc1` (stereo not given), the AC50 result was “inactive”. The same measure, in the same setting: to `O=C(c1cnccn1)N1CCC[C@@]2(CCN(Cc3cc(C(F)(F)F)cc(C(F)(F)F)c3)C2)C1` belongs 7.94 µM (active).

With `O=C1Nc2ccccc2C1=Nc1ccc(S(=O)(=O)Nc2nccs2)cc1`, the activity, negative = inhibition is -1.93% [at 11.4 µM]. Same read-out and setting: the figure for `CC(C)=C1C(=O)NN(c2ccc(F)c(Cl)c2)C1=O` is -12.4% [at 11.4 µM].

`COCCn1c(=O)c(-c2ccc(Cl)cc2)nc2cnc(N(C)C)nc21`: the AC50 entry is “inactive”. The same measure, in the same setting: to `CCCNC(=O)OC[C@@H]1O[C@H](CCO/N=C(\C)CCN2CCCCc3nc(C)c(C)cc32)C=C[C@@H]1Oc1ccc(OC)cc1` belongs 3.16 µM (active); to `Cc1nc(NC(=O)c2ccccc2)sc1-c1csc(Nc2cccc(Cl)c2)n1`, 10 µM (active). As to `CCN(CC)CCNC(=O)C(C)c1nn(C)c(=O)c2ccccc12` (stereo not given), the activity, negative = inhibition is -0.681% [at 2.29 µM]. As to `CCOC(=O)N1CCN(C(=O)c2ccc(Cl)c(S(=O)(=O)N3CCOCC3)c2)CC1`, the activity, negative = inhibition is -3.04% [at 2.29 µM]. Consider `COc1ccc(-n2c(=O)c(-c3ccc(F)cc3)nc3cnc(N4CCOCC4)nc32)cc1`, for which the AC50 entry is “inactive”. Still for that read-out and setting: the figure for `O=S(=O)(c1ccccc1)N1CCC2(CCCN(c3ncccn3)C2)CC1` is 12.6 µM (active). Same read-out and setting: the figure for `Cc1cc(C)c(NC(=O)CSc2nnc(Cc3cccn3C)n2-c2ccc(F)cc2)c(C)c1` is 1.58 µM (active). Still for that read-out and setting: the figure for `Cc1ccc(S(=O)(=O)Nc2nc3ccccc3nc2N2CCc3ccccc3C2)cc1` is 2.82 µM (active); for `CS(=O)(=O)N1CCC2(CC1)CN(Cc1nccs1)C2` it is “inactive”. As to `CO[C@@H]1COC(=O)[C@H](C)NC(=O)C/C=C\[C@@H](C)[C@@H](NS(=O)(=O)c2ccc(C)cc2)COC(=O)C/C=C\[C@@H]1C`, the activity, negative = inhibition was 5.93% [at 11.4 µM]. Consider `CC1CCN(C(=S)c2ccc(O)cc2)CC1`, for which the activity, negative = inhibition is 11.7% [at 2.29 µM]. Still for that read-out and setting: the figure for `NCS(=O)(=O)O` is -9.19% [at 11.4 µM]. For `C[C@H](Oc1ccccc1)C(=O)N[C@@H]1C(=O)N2[C@@H]1SC(C)(C)[C@@H]2C(=O)O`, the AC50 result was “inactive”. On the same count and under the same terms, to `Cc1ccc(CNC(=O)CCc2c(C)nc3ncnn3c2C)cc1` belongs 2 µM (active). On the same count and under the same terms, the entry for `CCCCCCCCC[n+]1cccc2c3ccccc3ccc21` is “inactive”. For `Cc1cc(C)c(S(=O)(=O)n2ccc(-c3ccc(OCCN(C)c4ccccn4)cc3)n2)c(C)c1`, the half-maximal activity concentration (AC50) is 2.24 µM (active). Same read-out and setting: the entry for `COc1ccc(NC(=O)N2CC3(CCN(C(=O)c4csnn4)CC3)C2)cc1` is “inactive”; for `COc1ccc(CCNc2nc(-c3cccnc3)cs2)cc1OC` it is 3.16 µM (active); for `COc1cccc([C@@H]2Oc3ccc(OC)cc3/C(=N/O[C@@H](C)CN3CCCCc4nc(C)c(C)cc43)[C@@H]2O)c1` it is 3.98 µM (active). On the same count and under the same terms, to `Cc1cccc(NC(=O)c2ccc([N+](=O)[O-])o2)n1` belongs “inactive”; to `COc1ccc(Oc2ncc3nc(-c4ccc(F)cc4)c(=O)n(C)c3n2)cc1`, 3.98 µM (active); to `COc1nccc(-c2c(-c3ccc(F)cc3)ncn2C2CCC(O)CC2)n1` (stereo not given), “inactive”. With `COc1ccccc1CNc1ccnc(-c2ccc(C(=O)N(C)C)cc2)n1`, the AC50 was 25.1 µM (active). Consider `CC(=O)Nc1ccc(Cc2ccc3[nH]c(=O)cc(C)c3c2)cc1`, for which the activity, negative = inhibition is -20.4% [at 11.4 µM]. In the case of `CCNc1ncc2nc(-c3ccc(Cl)cc3)c(=O)n(C[C@H]3CCCO3)c2n1`, the AC50 entry was “inactive”. Still for that read-out and setting: the entry for `Cc1c(NC(=O)C(C)N2C(=O)c3ccccc3C2=O)c(=O)n(-c2ccccc2)n1C` (stereo not given) is “inactive”. As to `COc1ccc(OC)c(-c2cc(C(=O)O)c3cc4ccccc4cc3n2)c1`, the activity, negative = inhibition is 6% [at 11.4 µM].

Consider `O=C(c1c[nH]c(=O)n(-c2ccccc2)c1=O)N1CCc2ccccc21`, for which the AC50 entry is “inactive”. Still for that read-out and setting: the entry for `C[C@H]1NC(=O)NC1=O` is “inactive”; for `COc1ccccc1CNC(=O)C/C(C)=N/NC(=O)Cc1ccccc1` it is 7.94 µM (active). Turning to `NC(=NCCCCCCN=C(N)/N=C(\N)Nc1ccc(Cl)cc1)/N=C(\N)Nc1ccc(Cl)cc1`, the AC50 entry is “inactive”. On the same count and under the same terms, the figure for `Cc1ccc(C)c(-c2nn(-c3cc(N4CCN(CCO)CC4)ccc3[N+](=O)[O-])c(=O)c3ccccc23)c1` is 12.6 µM (active). Take `O=C(Nc1cccc(F)c1)Nc1ccccn1`: the AC50 entry was “inactive”. Same read-out and setting: to `COc1ccc(C(=O)NNC(=O)Cc2ccc(-c3ccccc3)cc2)cc1OC` belongs 6.31 µM (active); to `COc1ccc(S(=O)(=O)N(CCc2ccccc2)CC(=O)N2CCOCC2)cc1`, 7.08 µM (active). On the same count and under the same terms, the entry for `CN(C)c1ncc2ncc(=O)n(CCC#N)c2n1` is “inactive”; for `COc1cccc(Cn2c(=O)c(-c3ccccc3)nc3cnc(N(C)C)nc32)c1` it is 6.31 µM (active). Still for that read-out and setting: the figure for `C=CC[C@@H]1C=C[C@H](O/N=C\[C@@H](C)[C@H](OCc2ccccc2)C(C)C)[C@H](CO)O1` is 3.98 µM (active); for `COc1ccc(-n2nnnc2-c2cn(C)nc2C(F)(F)F)cc1` it is “inactive”. On to `CCn1c(CC(=O)Nc2ccc(C)cc2)nnc1SCC(=O)NCCc1ccccc1`, for which the AC50 is 10 µM (active).

`O=C(O)[C@@H](S)[C@H](S)C(=O)O`: the activity, negative = inhibition was -14.7% [at 11.4 µM].

Turning to `CCOC(=O)N1CCN(C(=O)c2ccc(NC(C)=O)cc2)CC1`, the activity, negative = inhibition was -1.46% [at 2.29 µM].

Regarding `CC(=O)NN1C(=O)c2ccc(Oc3cccc([N+](=O)[O-])c3)cc2C1=O`, the AC50 result is “inactive”. On the same count and under the same terms, to `COc1ccc(S(=O)(=O)N(CC(=O)NCC2CCCO2)c2ccc(F)cc2)cc1OC` (stereo not given) belongs 8.91 µM (active). For `c1ccc(C[n+]2cccc(-c3cc4ccccc4[nH]3)c2)cc1`, the activity, negative = inhibition is -7.36% [at 11.4 µM]. With `CC(=O)c1cn(CCCCCCCCCCn2cc(C(C)=O)c(=O)[nH]c2=O)c(=O)[nH]c1=O`, the activity, negative = inhibition is 2.06% [at 2.29 µM]. Take `O=C(COc1ccc2ccccc2c1)N1CCN(C(=O)c2cccnc2)CC1`: the AC50 is 8.91 µM (active). The same measure, in the same setting: to `O=C(c1ccncc1)N1CCC2(CC1)CCN(c1ccccn1)CC2` belongs “inactive”. Same read-out and setting: the entry for `Cc1ccccc1-c1cc(C(=O)n2cccn2)c2cc(Cl)ccc2n1` is “inactive”; for `Cc1cc(C(=O)CC#N)c(C)n1CC(F)(F)F` it is 3.16 µM (active); for `COc1ccccc1N/C(=N/S(=O)(=O)c1ccc(C)cc1)c1ccc(Cl)cc1` it is 2.24 µM (active). Turning to `CC(=O)NCCNc1ncncc1-c1ccc(N(C)C)cc1`, the AC50 was 2 µM (active). Same read-out and setting: the entry for `O=C(Nc1cccc(F)c1)N1CCC2(CCNCC2)CC1` is “inactive”. With `Cc1c(C(=O)NN2CCN(C)CC2)cccc1[N+](=O)[O-]`, the AC50 result is “inactive”. The same measure, in the same setting: the entry for `O=S(=O)(c1ccccc1)N1CCC2(CC1)CN(Cc1ccccc1)C2` is “inactive”. Still for that read-out and setting: to `CC(C)OC(=O)c1cc2c(ccn2C)n1CC(=O)N1CCC(Cc2ccccc2)CC1` belongs 7.08 µM (active). Same read-out and setting: to `COc1ccc(NC(=O)CSc2ccc3c4c(cccc24)C(=O)c2ccccc2-3)cc1` belongs 1 µM (active); to `O=C(NCc1ccccn1)C1CC(c2ccc(Cl)c(Cl)c2)=NO1` (stereo not given), 25.1 µM (active).
